Laboratory results as given in PubChem BioAssay AID720565 (National Center for Advancing Translational Sciences (NCATS), 2013).
Where “and” joins values, the source holds several entries; their conditions need not be identical. Equal entries are not always repeated. Results filed as inconclusive are left out. Calls of active or inactive are those of the source. Calls follow the shape of the dose curve; as a rule, active = well fitted activation curve with a large enough effect; inconclusive = small, poorly fitted or top-dose-only effect; inactive = no such curve, though single readings can be large or run the other way.

Assay: qHTS for small molecules that induce genotoxicity in ELG1 expressing cells: Confirmatory Assay for Cherry-picked Compounds; also: nearly all actives have a fitted effect of over 35% in size
Details: ELG1-luciferase reporter cells, luminescence, 16 h; series mostly up to 46.1 µM
Excerpt: Cancer cells divide rapidly compared to normal cells in the body. During cell division, cancer cells need to duplicate their genome by DNA replication. The failure of genome duplication leads to cancer cells' death. Therefore, inhibitors of DNA replication could specifically kill cancer cells. Based on this concept, many chemotherapeutic agents were developed and have been used to treat cancer patients. However, there are a limited number of agents available in the clinical setting, and some of those that do exist have low efficacy and severe side effects. Therefore, if we can find the compounds that effectively block DNA replication either by directly damaging DNA or by inhibiting other cellular mechanisms, the options for cancer treatment will be broadened. We developed a quantitative high-throughput ELG1-luciferase reporter gene assay. Since the level of human ELG1 protein is enhanced in response to genetic stresses, increases in luciferase activity can be used to identify compounds that cause genetic stress. The data herein is the result of the confirmation assay against the cherry picked compounds selected from the primary qHTS (AID 504466). Activation is the desired outcome for this assay. NIH Chemical Genomics Center [NCGC] NIH Molecular Libraries Probe Centers Network [MLPCN] MLPCN Grant: MH092164 Assay Provider: Kyungjae Myung, National Human Genome Research Institute, NIH
For genotoxicity screening, 2,000 cells/ well (5 uL volume) were dispensed into white, solid-bottom 1536-well plates using a solenoid-based dispenser. Following transfer of 23 nL compound or DMSO vehicle by a pin tool, the plates were incubated 16 hr at 37 C, 5% CO2. Five microliter of ONE-Glo reagent (Promega) was then added to each plate. The assay plates were incubated for 30 min at room temperature followed by quantification of the luciferase activity using the PerkinElmer ViewLux CCD-based plate reader.
Potency is read from the fitted curve at half-maximal effect.

Row | Compound | Potency
1 | CNC(=O)c1cc(-c2cccs2)on1 | inactive
2 | CC(C)CN(C)c1ccc(/C=C2\C=Cc3ccccc32)cc1 | 14.1 µM (active)
3 | COc1cccc(-c2cc(NCc3cccs3)ncn2)c1 | 3.97 µM (active)
4 | Cc1ccc(NC(=O)c2ccc(OC(=O)c3cc4ccccc4o3)cc2)cc1 | 8.89 µM (active)
5 | Cc1cc(C(=O)COC(=O)c2ccc(F)cc2)c(C)n1C | 2.23 µM (active)
6 | Cc1ccc2nc3sc(C(=O)NCc4ccco4)cc3cc2c1 | 7.05 µM (active)
7 | COc1cccc2oc(-c3ccccc3)cc(=O)c12 | 4.45 µM (active)
8 | CNc1ccc(/C=C2\C=Cc3ccccc32)cc1 | 0.792 µM (active)
9 | O=C(Nc1cc(Cl)ccc1Cl)c1ccc(OC(=O)c2ccco2)cc1 | inactive
10 | COc1ccc(/C=C/c2ccc3ccccc3n2)c(OC)c1 | 0.25 µM (active)
11 | O=C1CCN(Cc2ccccc2)C=C1c1ccc2ccccc2c1 | 14.1 µM (active)
12 | CC(=O)c1cc2c(cc1NC(=O)CSc1nc3ccccc3o1)OCO2 | inactive
13 | O=c1[nH]c(-c2ccc(-c3cccc(Cl)c3)o2)nc2ccccc12 | 1.12 µM (active) and 1.41 µM (active)
14 | COc1ccc(OCC(=O)Nc2ccc(-c3nc4cc(C)c(C)cc4o3)cc2)cc1 | 813 nM (active) and 1.12 µM (active)
15 | COc1ccc(-c2cc3cc4c(cc3cn2)OCO4)cc1 | 1.77 µM (active)
16 | O=C(CSc1nnc(-c2cccc(Cl)c2)o1)Nc1ccc2c(c1)OCCO2 | 15.8 µM (active)
17 | Nc1ccc2cccnc2c1 | 1.77 µM (active)
18 | N#C/C(=C\c1cccnc1)c1ccccn1 | inactive
19 | COc1ccc(/C=C/c2cnc3ccccc3n2)cc1OC | 0.112 µM (active)
20 | CN(C)N=Nc1ccc(/C=C2\C=Cc3ccccc32)cc1 | 3.97 µM (active)

Row | Compound | Potency
21 | Cc1cc(C(=O)COC(=O)c2cccnc2Cl)c(C)n1C | 0.706 µM (active)
22 | Oc1ccc(CCc2ccccc2F)c2cccnc12 | 14.1 µM (active)
23 | COCC(C)n1c(C)cc(C(=O)COC(=O)c2cc(=O)[nH]c3ccccc23)c1C (stereo not given) | 2.23 µM (active)
24 | COc1cc(/C=C(\C#N)C(=O)Nc2cccc(C(=O)O)c2)ccc1OCc1ccc(F)cc1 | 28.1 µM (active)
25 | COc1ccc(S(=O)(=O)N2CCCCC2)cc1NC(=O)c1[nH]c(C)c(C(C)=O)c1C | 15.8 µM (active)
26 | O=c1nc2sc3ccccc3n2c(=O)n1-c1cccc(Cl)c1 | 5 µM (active)
27 | CN(C)c1ccc(/C=C/c2ccnc3ccc(F)cc23)cc1 | 0.354 µM (active)
28 | CC1CCCCC1NC(=O)CN1C(=O)NC(C)(c2ccc(OC(F)F)cc2)C1=O (stereo not given) | inactive
29 | Oc1ccccc1-c1cc(-c2ccccc2)n[nH]1 | 2.23 µM (active)
30 | Cc1nc(Nc2nc3ccccc3o2)nc2c1CCCC2 | 0.706 µM (active)
31 | CN(Cc1ccco1)c1ncnc2ccc(-c3cccc(Cl)c3)cc12 | inactive
32 | CN(C)c1ccc(/C=C/c2ccc3ccccc3[n+]2[O-])cc1 | 0.0792 µM (active)
33 | O=c1c2ccccc2oc2c1ccc1ccccc12 | 15.8 µM (active)
34 | CCCCCCC[C@@H](C/C=C/CCC(=O)N(C)C/C(=C/Cl)C/C(=C\C(=O)N1CC(OC)=CC1=O)OC)OC | 1.99 µM (active)
35 | Cc1ccc2c(c1)sc1nc(=O)n(-c3ccc(Cl)c(Cl)c3)c(=O)n12 | inactive
36 | CC(=O)NC12CC3CC(C1)CC(C(=O)OCC(=O)c1cc(C)n(C)c1C)(C3)C2 | 2.81 µM (active)
37 | CN(C)c1ccc(/C=C2\CCc3ccccc32)cc1 | 1.58 µM (active)
38 | NC(=O)C1CCN(c2cc(-c3ccc4c(c3)OCCCO4)ncn2)CC1 | 9.96 µM (active)
39 | Cc1ccc(-c2nnc(SCC(=O)Nc3ccccc3F)o2)cc1 | 115 nM (active) and 88.9 nM (active)
40 | CC1CCC(NC(=O)CN2C(=O)NC(C)(C)C2=O)CC1 (stereo not given) | inactive
